PubChem BioAssay (NCI)
Compounds without any hit were thinned out: in the full panel of roughly 83,000, 20% have a hit.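 Plates (96-well) were seeded with cells, treated with compound at one concentration, and incubated for 48 hours before percent growth was determined.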 Values without a mark were called inactive. Calls of active or inactive are those of the source. The calls were made as follows: active = growth percent below 10; inactive = the rest.

What was measured:
Assay in all cases: NCI-60 one-dose screen, 48 h (100 = growth as untreated, 0 = no growth, -100 = all killed)
Details in all cases: 10 µM unless noted
[1] = test system: BT-549 breast
[2] = test system: MDA-MB-435 melanoma
[3] = test system: SW-620 colon
[4] = test system: MCF7 breast
[5] = test system: HCT-116 colon
[6] = test system: HCC-2998 colon
[7] = test system: KM12 colon

SMILES: COc1cc(C2NC(c3ccc(Cl)cc3)C(C)/C(=N/NC(N)=S)C2C)cc(OC)c1OC (stereo unspecified)
- growth [1]: 111%
- growth [2]: 107%
- growth [3]: 106%
- growth [4]: 90.3%
- growth [5]: 73.1%
- growth [6]: 126%
- growth [7]: 88.6%

SMILES: CSc1nc2c(c(=O)[nH]1)C(c1ccc(Cl)cc1)C1=C(N2)/C(=C/c2ccc(Cl)cc2)CNC1 (stereo unspecified)
- growth [1]: 24.8%
- growth [2]: 34.5%
- growth [3]: -9.84% (active)
- growth [4]: 13%
- growth [5]: -69.5% (active)
- growth [6]: 17.3%
- growth [7]: -24% (active)

SMILES: O=C1c2ccccc2-c2c1nc1ccccc1[n+]2[O-]
- growth [1]: 98.2%
- growth [2]: 110%
- growth [3]: 97.5%
- growth [4]: 95.8%
- growth [5]: 98.5%
- growth [6]: 104%
- growth [7]: 101%

SMILES: O=C(O)c1ccc(NC(=O)c2ccc(Nc3ccnc(C(F)(F)F)c3)cc2)cc1
- growth [1]: 109%
- growth [2]: 104%
- growth [3]: 105%
- growth [4]: 100%
- growth [5]: 104%
- growth [6]: 103%
- growth [7]: 93.2%

SMILES: COc1ccc(C2CC(c3ccc(OC)c(OC)c3)=NN2C(=O)c2cc(OC)c(OC)c(OC)c2)c(OC)c1 (stereo unspecified)
- growth [1]: 63.2%
- growth [2]: 3.86% (active)
- growth [3]: 62.2%
- growth [4]: 35.1%
- growth [5]: 68.7%
- growth [6]: 96.5%
- growth [7]: 61.5%

SMILES: Cc1nn(-c2ccccc2)c(Cl)c1C(CC(=O)c1ccc(Cl)cc1)CC(=O)c1ccc(Cl)cc1
- growth [1]: 85.6%
- growth [2]: 90.9%
- growth [3]: 96.4%
- growth [4]: 92.7%
- growth [5]: 75.4%
- growth [6]: 99.1%
- growth [7]: 86.1%

SMILES: COC(=O)[C@]12CC[C@@H](C)[C@H](C)[C@@H]1C1=CC[C@@H]3[C@@]4(C)C[C@@H](OC(=O)c5ccco5)[C@H](O)[C@@](C)(CO)[C@@H]4[C@H](O)C[C@@]3(C)[C@]1(C)CC2
- growth [1]: -68.1% (active)
- growth [2]: -86.7% (active)
- growth [3]: -81.4% (active)
- growth [4]: -73.7% (active)
- growth [5]: -63.3% (active)
- growth [6]: -89.1% (active)
- growth [7]: -85.8% (active)

SMILES: O=C1C2C3C=CC(O3)C2C(=O)N1Nc1ccccc1 (stereo unspecified)
- growth [1]: 108%
- growth [2]: 96.9%
- growth [3]: 108%
- growth [4]: 98.9%
- growth [5]: 106%
- growth [6]: 102%
- growth [7]: 115%

SMILES: O=C(Nc1cccc(-n2cc(-c3ccncc3)c(-c3ccc(O)c(Cl)c3)n2)c1)Nc1ccc(Cl)c(C(F)(F)F)c1
- growth [1]: -12.6% (active)
- growth [2]: -61.6% (active)
- growth [3]: 8.96% (active)
- growth [4]: -7.24% (active)
- growth [5]: -8.62% (active)
- growth [6]: 14.7%
- growth [7]: -25.2% (active)

SMILES: O=C1c2ccccc2C(=O)c2c1cccc2-n1nnc2ccccc21
- growth [1]: 113%
- growth [2]: 121%
- growth [3]: 105%
- growth [4]: 112%
- growth [5]: 86.5%
- growth [6]: 83.4%
- growth [7]: 110%

SMILES: COc1ccc2[nH]cc(/C=C3/C(=O)Nc4ccc(Cl)cc43)c2c1
- growth [1]: 40.9%
- growth [2]: 22.9%
- growth [3]: 53.7%
- growth [4]: 40.7%
- growth [5]: 13.5%
- growth [6]: 43.9%
- growth [7]: 3.07% (active)

SMILES: COc1ccc2c(c1)nc(N)c1c3cc(OC)c(OC)cc3cn21
- growth [1]: 79.8%
- growth [2]: -26.7% (active)
- growth [3]: 34.5%
- growth [4]: 17.5%
- growth [5]: 27.7%
- growth [6]: 54.5%
- growth [7]: 26.9%

SMILES: COc1cc(/C=C2\COc3ccc(O)c(O)c3C2=O)cc(OC)c1
- growth [1]: 3.92% (active)
- growth [2]: 0.577% (active)
- growth [3]: -19.3% (active)
- growth [4]: 16.7%
- growth [5]: -56% (active)
- growth [6]: 25.1%
- growth [7]: -11.1% (active)

SMILES: CC(C)[C@H]1CC[C@H]2[C@@H](CC[C@H]3[C@](C)(CN)CCC[C@]23C)C1
- growth [1]: 99.4%
- growth [2]: 1.77% (active)
- growth [3]: -12.2% (active)
- growth [4]: -55.8% (active)
- growth [5]: 5.32% (active)
- growth [6]: 29.3%
- growth [7]: 36.7%

SMILES: CN1C(=O)C(=Cc2cn(Cc3ccccc3)c3ccc(Br)cc23)C(=O)N(C)C1=O
- growth [1]: 102%
- growth [2]: 102%
- growth [3]: 108%
- growth [4]: 87%
- growth [5]: 101%
- growth [6]: 107%
- growth [7]: 102%

SMILES: Cc1cccc(Cl)c1NC(=O)c1ccc2nc(NC(=O)NC3CC(C)(C)NC(C)(C)C3)sc2c1
- growth [1]: 95%
- growth [2]: 90%
- growth [3]: 110%
- growth [4]: 86.5%
- growth [5]: 89.1%
- growth [6]: 96.5%
- growth [7]: 110%

SMILES: CN1COc2ccc3ccccc3c2C1
- growth [1]: 98.1%
- growth [2]: 106%
- growth [3]: 99.7%
- growth [4]: 91.8%
- growth [5]: 93.1%
- growth [6]: 93%
- growth [7]: 105%

SMILES: COc1ccc(-c2csc(NC(=O)c3cc(OC)c(OC)c(OC)c3)n2)cc1
- growth [1]: 106%
- growth [2]: 96.4%
- growth [3]: 102%
- growth [4]: 98.3%
- growth [5]: 106%
- growth [6]: 112%
- growth [7]: 108%
